Screening results from PubChem BioAssay.
In the library only some 6.5% were active in any assay of this set; here they are far more common.
LASV entry inh: blocks Lassa virus binding to or entry into cells; Lassa virus pseudotype entry inhibition, cell reporter; Potency, µM (doses to about 37.9 µM), for inactives: top-dose activity change, negative = inhibition, usual class: inhibitors; actives 1.2% (n = 300,000); AID 540256; calls by dose curve; tested in HEK293 cells; further: potency means the concentration at half of the fitted maximal effect; nearly all actives have a fitted effect of over 50% in size
FMDV antiviral: foot and mouth disease virus antiviral activity; FMDV antiviral cell-based qHTS; Potency, µM (series often up to 57.9 µM), for the others: at the highest dose activity change, negative = inhibition, actives largely listed as inhibitors; actives 1.2% (n = 410,000); AID 1159524; calls by dose curve; tested in HEK293T cells; further: read-out not given here; potency means the concentration at half of the fitted maximal effect; nearly all actives have a fitted effect of over 45% in size
VACV mCherry inh: inhibitors of vaccinia virus infection (mCherry reporter signal); actives 0.63% (n = 310,000); Potency, µM (series often up to 36.5 µM), for inactives: at the top dose activity change, negative = inhibition, usual class: inhibitors; Vaccinia virus mCherry reporter infection, fluorescence; calls by dose curve; tested in A549 cells; further: potency means the concentration at half of the fitted maximal effect; nearly all actives have a fitted effect of over 35% in size
MARV entry inh: blocks Marburg virus binding to or entry into cells; Potency, µM (titrated, usually from 37.8 µM), for the others: at the top dose activity change, negative = inhibition, hits mostly inhibitors; AID 540276; Marburg virus pseudotyped entry inhibition, cell reporter; actives 1.8% (n = 300,000); calls by dose curve; tested in HEK293 cells; further: potency means the concentration at half of the fitted maximal effect
HCMV inh: human cytomegalovirus inhibition. actives 4.5% (n = 410,000). HFF cells, HCMV-luciferase reporter, 72 h; active compounds read low. AID 1259415. activity change, negative = inhibition, % at 57.5 µM; in the data active means activity change below about -60%; inconclusive means no clear call, values can overlap the other calls; inactive means above about -39%
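Inhibition of viral replication was scored as loss of reporter luminescence in HFFs infected with HCMV-luciferase (MOI 1 PFU/cell) for 72 h; compounds tested at 2 doses, normalized to buffer and Salinomycin controls.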
VACV Venus inh: inhibitors of vaccinia virus (Venus reporter); Vaccinia virus Venus reporter expression, fluorescence; actives 0.46% (n = 330,000); Potency, µM (series often up to 36.5 µM), without a hit: at the highest dose activity change, negative = inhibition, hits mostly inhibitors; AID 720580; calls by dose curve; tested in A549 cells; further: potency means the concentration at half of the fitted maximal effect; nearly all actives have a fitted effect of over 30% in size
Numbers without * were called inactive; i = inactive; ? = inconclusive; · = no result given; [ ] = dose if it differs, or a comment. On the % scale 0 is the no-effect control and ±100 the full control effect.

SMILES	LASV entry inh	FMDV antiviral	VACV mCherry inh	MARV entry inh	HCMV inh	VACV Venus inh
CCCN(Cc1ccccc1)C(=O)Nc1ccc2c(c1)nnn2C	2.6µM*	·	-6%	?	-1	4%
CCCN1CCN(CCCNC(=O)c2cc3c(Cl)nc4ccccc4c3s2)CC1	3%[46.1 µM]	-20%	12%	?	-80*	1%
CN(CCC#N)C(=O)CSc1nnc(-c2c[nH]c3ccccc23)o1	·	19%	·	·	50	·
CCc1nnc(N/N=C/c2ccccc2Cl)n1N	?	·	?	4%	-3	?
COc1ccc(N)c2c1C(=O)c1ccccc1C2=O	?	-6%	77%	0%	27	95%
CCOC(=O)c1sc(NC(=O)CSc2nnc(Cc3ccccc3)o2)c(C#N)c1C	-16%	32µM*	·	28%	·	12%
CCOc1ccc(/C=C/C(=O)c2ccccc2)cc1OC	8%	-15%	-15%	-9%	-1	-15%
COC1=C(N)C(=O)c2nc(C)ccc2C1=O	-21%	10µM*	i	?	-16	4%
COc1ccc(OC)c(NC(=O)CN2C(=O)CC(c3ccco3)Sc3ccccc32)c1 (stereo not drawn)	·	-9%	-13%	?	-10	-8%
Cc1ccc(C)c(NC(=O)COC(=O)c2cccc3c2C(=O)c2ccccc2C3=O)c1	?	?	-10%	?	?	-28%
CCOc1ccc(-c2ccc(NS(=O)(=O)c3cc(C)c(C)cc3C)cc2)nn1	12%[46.1 µM]	39%	-2%	·	-77*	-17%
CCN(CC)c1ccc(N=Cc2c(O)n(CCc3ccc(OC)c(OC)c3)c(=O)[nH]c2=O)cc1	?	6.3µM*	-14%	2.8µM*	31	-7%
CC(=O)OCCn1c2nc(=O)[nH]c(=O)c-2nc2cc(C)c(C)cc21	·	-9%	·	·	-1	·
COc1c(-c2ccc(O)c(O)c2)oc2cc(O)cc(O)c2c1=O	·	5%	-7%	·	40	-3%
CC(=O)Nc1ccc(NC(=O)CN2C(=O)CC(c3ccco3)Sc3ccccc32)cc1 (stereo not drawn)	·	-7%	6%	5%[46.1 µM]	-105*	7%
Nc1ccc(C(=O)N/N=C\c2ccc(OC(=O)c3ccccc3Cl)cc2)cc1	·	14%	·	·	-11	·
O=C(Nc1ccc(S(=O)(=O)N2CCOCC2)cc1)c1ccc(F)cc1	-25%[46.1 µM]	-12%	9%	2%[46.1 µM]	-9	1%
COc1nc(NCCc2ccc(OC)c(OC)c2)nc(OC)n1	2%	-18%	·	-2%[46.1 µM]	-99*	-17%
O=C(CCn1c(=O)[nH]c2ccccc21)NCC1Cc2cc(Cl)cc(-c3ccncc3)c2O1 (stereo not drawn)	·	-9%	i	·	·	-17%
COc1cc2c(=O)[nH]c3cc([N+](=O)[O-])ccc3c2cc1[N+](=O)[O-]	·	-13%	?	·	-94*	-17%
COc1ccc(C(C)N(C)Cc2nc(N3CCN(C(=O)c4ccco4)CC3)c3ccccc3n2)cc1 (stereo not drawn)	·	7%	2%	·	·	0%
N#CC(C#N)=C(Nc1ccc(F)cc1)SCc1cccc(Br)c1	?	1.8µM*	?	?	-99*	?
Cc1ccc(NC(=O)C(C)c2cccc(C(=O)c3ccccc3)c2)cc1O (stereo not drawn)	?	?	?	?	-62*	?
COc1cc2c(cc1OC)C1[C@H]3C(=CC[C@H]1OC2O)CCN3C (stereo partly drawn)	·	-4%	i	·	-103*	-10%
CC1CCN(C(=O)c2ccc(S(=O)(=O)Cc3cccc(F)c3)c([N+](=O)[O-])c2)CC1	-5%	?	-10%	?	-84*	-8%
Cc1ccc(O)c(NC(=O)CCSc2nc(-c3ccco3)cc(C(F)(F)F)n2)c1	-18%[46.1 µM]	-10%	?	-2%[46.1 µM]	-29	-25%
CCN(C(=O)Cn1c(SCc2ccccc2F)nc2cccnc21)c1ccccc1	-3%[46.1 µM]	12%	-9%	·	-25	-9%
